One may read the AC50 as the concentration giving half of the maximal activity seen.

Activity calls are given as the source filed them. The calls were made as follows: active = hit-call score of the fitted dose curve at least 0.9, where 1 is the maximum; inactive = score below 0.9.

Sequence of Cytochrome P450 3A7 (Homo sapiens) (P24462 whole entry, looked up): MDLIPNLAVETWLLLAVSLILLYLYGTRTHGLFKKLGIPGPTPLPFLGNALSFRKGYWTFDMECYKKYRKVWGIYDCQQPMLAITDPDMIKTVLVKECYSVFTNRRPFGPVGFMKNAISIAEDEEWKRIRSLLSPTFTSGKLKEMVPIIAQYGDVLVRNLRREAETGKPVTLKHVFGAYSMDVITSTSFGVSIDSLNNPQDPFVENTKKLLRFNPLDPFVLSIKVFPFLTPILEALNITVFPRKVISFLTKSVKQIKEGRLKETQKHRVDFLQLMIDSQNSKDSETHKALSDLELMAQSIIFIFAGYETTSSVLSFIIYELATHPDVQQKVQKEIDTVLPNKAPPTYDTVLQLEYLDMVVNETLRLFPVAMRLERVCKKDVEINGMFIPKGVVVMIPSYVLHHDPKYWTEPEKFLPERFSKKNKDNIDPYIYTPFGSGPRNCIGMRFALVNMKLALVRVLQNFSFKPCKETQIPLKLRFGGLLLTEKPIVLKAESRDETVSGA

Read-out in the first experiment: Ezrin (EZR), EZR (gene 7430)
Briefly: LTEA_HepaRG_EZR: Life Technologies and Expression Analysis (LTEA) Assay for Ezrin (EZR) using HepaRG (AID 2283491). Conditions: mRNA level, 48 h; actives raise or lower the signal. Put shortly: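 HepaRG, 48 h chemical exposure, 8-pt half-log series from 100 uM, 0.5% DMSO vehicle, duplicates. Read-out: EZR mRNA by TaqMan qRT-PCR (Fluidigm array), housekeeping-normalized; bidirectional curve fit vs DMSO baseline.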
Take `CC(C)(O)C(=O)Nc1ccc([N+](=O)[O-])c(C(F)(F)F)c1`: the result was inactive.
`CCC(C)(CC)c1cc(NC(=O)c2c(OC)cccc2OC)on1`: the result was inactive.
For `Cc1ccccc1O`, the result was inactive.
As for `CN(C)CCO`, the molecule was called inactive.
Take `Cc1ccccc1CO[C@@H]1C[C@@]2(C(C)C)CC[C@]1(C)O2`: the molecule was classed as inactive.
Turning to `Cc1cc(-c2ccc(N)c(C)c2)ccc1N`, the molecule was called inactive.
On to `c1cc2ccc3cccc4ccc(c1)c2c34`, for which the result was inactive.
Consider `Oc1c(Cl)c(Cl)c(Cl)c(Cl)c1Cl`, for which the AC50 was 1.58 µM (active).
With `O=NN(c1ccccc1)c1ccccc1`, the result was inactive.
Take `Clc1ccc(C(c2ccccc2Cl)C(Cl)(Cl)Cl)cc1` (centres undefined): the result was inactive.
For `NS(=O)(=O)C(F)(F)C(F)(F)C(F)(F)C(F)(F)C(F)(F)C(F)(F)C(F)(F)C(F)(F)F`, the AC50 is 11.4 µM (active).
On to `O=S(=O)(O)C(F)(F)C(F)(F)C(F)(F)C(F)(F)F`, for which the call was inactive.
Regarding `Nc1ccc(-c2ccc(N)cc2)cc1`, the outcome was inactive.
Same read-out and setting: for `C=CC(N)=O` the value was “inactive”; for `CCOCCOC(C)=O`, “inactive”.
With `O=C(O)C(F)(F)C(F)(F)C(F)(F)C(F)(F)C(F)(F)C(F)(F)C(F)(F)C(F)(F)F`, the AC50 is 77 µM (active).
Regarding `CCCCCCCCCc1ccc(O)cc1`, the call was inactive.
Consider `CO/C=C(/C(=O)OC)c1ccccc1COc1cccc(C(F)(F)F)n1`, for which the AC50 is 5.1 µM (active).
Consider `ClC1=C(Cl)[C@]2(Cl)[C@@H]3[C@@H]4C[C@@H]([C@H]5O[C@@H]45)[C@@H]3[C@@]1(Cl)C2(Cl)Cl`, for which the result was inactive.
On to `Cc1ccccc1[N+](=O)[O-]`, for which the molecule was called inactive.
For `Oc1ccc(Cl)cc1Cl`, the molecule was classed as inactive.
Take `Clc1ccc(C(Cl)(Cl)Cl)cc1`: the call was inactive.
As to `C=CC(=O)NCNC(=O)C=C`, the molecule was called inactive.
For `C1CC2OC2CC1C1CO1` (centres undefined), the call was inactive.
For `O=C(NC(=O)c1c(F)cccc1F)Nc1cc(Cl)c(OC(F)(F)C(F)F)c(Cl)c1`, the call was inactive.
In the case of `O=C(NC(=O)c1cc(F)c(F)cc1Cl)Nc1cc(F)ccc1N1CCC(C(=O)O)CC1`, the molecule was classed as inactive.
On to `ClC(Cl)=C(c1ccc(Cl)cc1)c1ccc(Cl)cc1`, for which the molecule was classed as inactive.
For the molecule `CCC(C)(c1ccc(O)cc1)c1ccc(O)cc1`, the call was inactive.
`COS(=O)(=O)OC`: the molecule was classed as inactive.
As for `N#Cc1ccc(N(CC(N)=O)CC(F)(F)F)cc1C(F)(F)F`, the molecule was classed as inactive.
With `CCC(=O)O[C@H]1CC[C@H]2[C@@H]3CCC4=CC(=O)CC[C@]4(C)[C@H]3CC[C@]12C`, the outcome was inactive.
Turning to `CCCCCCCCOC(=O)c1ccccc1C(=O)OCCCCCCCC`, the molecule was called inactive.

Read-out in another experiment: Cytochrome P450 3A7 (Homo sapiens) (UniProt P24462)
Put plainly: LTEA_HepaRG_CYP3A7: Life Technologies and Expression Analysis (LTEA) Assay for CYP3A7 using HepaRG (AID 2283492). Conditions: mRNA level, 48 h; actives raise or lower the signal. In outline:
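Differentiated HepaRG cells in serum-free induction medium exposed 48 h in duplicate to 8-point half-log series from 100 uM top in 0.5% DMSO. CYP3A7 mRNA by qRT-PCR, normalized to ACTB/GAPDH/POLR2A, bidirectional fit versus DMSO.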
Regarding `CC(C)(O)C(=O)Nc1ccc([N+](=O)[O-])c(C(F)(F)F)c1`, the outcome was inactive.
On to `CCC(C)(CC)c1cc(NC(=O)c2c(OC)cccc2OC)on1`, for which the AC50 is 1.39 µM (active).
Consider `Cc1ccccc1O`, for which the molecule was classed as inactive.
Consider `CN(C)CCO`, for which the molecule was classed as inactive.
On to `Cc1ccccc1CO[C@@H]1C[C@@]2(C(C)C)CC[C@]1(C)O2`, for which the outcome was inactive.
In the case of `Cc1cc(-c2ccc(N)c(C)c2)ccc1N`, the call was inactive.
With `Oc1c(Cl)c(Cl)c(Cl)c(Cl)c1Cl`, the AC50 was 4.85 µM (active).
As for `O=NN(c1ccccc1)c1ccccc1`, the molecule was classed as inactive.
Regarding `Clc1ccc(C(c2ccccc2Cl)C(Cl)(Cl)Cl)cc1` (centres undefined), the AC50 is 0.41 µM (active).
For `NS(=O)(=O)C(F)(F)C(F)(F)C(F)(F)C(F)(F)C(F)(F)C(F)(F)C(F)(F)C(F)(F)F`, the AC50 was 7.34 µM (active).
In the case of `O=S(=O)(O)C(F)(F)C(F)(F)C(F)(F)C(F)(F)F`, the molecule was classed as inactive.
For `C=CC(N)=O`, the molecule was classed as inactive.
With `CCOCCOC(C)=O`, the molecule was called inactive.
`O=C(O)C(F)(F)C(F)(F)C(F)(F)C(F)(F)C(F)(F)C(F)(F)C(F)(F)C(F)(F)F`: the half-maximal activity concentration (AC50) is 89 µM (active).
`CCCCCCCCCc1ccc(O)cc1`: the outcome was inactive.
Turning to `CO/C=C(/C(=O)OC)c1ccccc1COc1cccc(C(F)(F)F)n1`, the AC50 was 3.4 µM (active).
On to `ClC1=C(Cl)[C@]2(Cl)[C@@H]3[C@@H]4C[C@@H]([C@H]5O[C@@H]45)[C@@H]3[C@@]1(Cl)C2(Cl)Cl`, for which the outcome was inactive.
`Cc1ccccc1[N+](=O)[O-]`: the molecule was called inactive.
As for `Oc1ccc(Cl)cc1Cl`, the molecule was called inactive.
Take `Clc1ccc(C(Cl)(Cl)Cl)cc1`: the molecule was classed as inactive.
On the same count and under the same terms, for `C=CC(=O)NCNC(=O)C=C` the value was “inactive”; for `C1CC2OC2CC1C1CO1` (centres undefined), “inactive”.
Consider `O=C(NC(=O)c1c(F)cccc1F)Nc1cc(Cl)c(OC(F)(F)C(F)F)c(Cl)c1`, for which the outcome was inactive.
For the molecule `O=C(NC(=O)c1cc(F)c(F)cc1Cl)Nc1cc(F)ccc1N1CCC(C(=O)O)CC1`, the result was inactive.
As for `ClC(Cl)=C(c1ccc(Cl)cc1)c1ccc(Cl)cc1`, the AC50 was 8.96 µM (active).
Turning to `CCC(C)(c1ccc(O)cc1)c1ccc(O)cc1`, the molecule was called inactive.
Same read-out and setting: for `COS(=O)(=O)OC` the value was “inactive”.
For the molecule `N#Cc1ccc(N(CC(N)=O)CC(F)(F)F)cc1C(F)(F)F`, the molecule was called inactive.
Consider `CCC(=O)O[C@H]1CC[C@H]2[C@@H]3CCC4=CC(=O)CC[C@]4(C)[C@H]3CC[C@]12C`, for which the call was inactive.
As for `CCCCCCCCOC(=O)c1ccccc1C(=O)OCCCCCCCC`, the molecule was called inactive.

Read-out in the next experiment: CYP3A5 (gene 1577)
Briefly: LTEA_HepaRG_CYP3A5: Life Technologies and Expression Analysis (LTEA) Assay for CYP3A5 using HepaRG (AID 2283493). To be noted: mRNA level, 48 h; actives raise or lower the signal. Put shortly:
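HepaRG plated 48 h, switched to serum-free induction medium, chemicals added 48 h (max 100 uM, half-log, 0.5% DMSO). RNA isolated; CYP3A5 by TaqMan qRT-PCR. Gain/loss vs DMSO.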
On to `CC(C)(O)C(=O)Nc1ccc([N+](=O)[O-])c(C(F)(F)F)c1`, for which the molecule was classed as inactive.
The same measure, in the same setting: then `CCC(C)(CC)c1cc(NC(=O)c2c(OC)cccc2OC)on1`, with “inactive”; and `Cc1ccccc1O`, with “inactive”; and `CN(C)CCO`, with “inactive”.
`Cc1ccccc1CO[C@@H]1C[C@@]2(C(C)C)CC[C@]1(C)O2`: the molecule was called inactive.
In the case of `Cc1cc(-c2ccc(N)c(C)c2)ccc1N`, the outcome was inactive.
Consider `c1cc2ccc3cccc4ccc(c1)c2c34`, for which the molecule was classed as inactive.
Turning to `Oc1c(Cl)c(Cl)c(Cl)c(Cl)c1Cl`, the AC50 was 10.6 µM (active).
With `O=NN(c1ccccc1)c1ccccc1`, the result was inactive.
In the case of `Clc1ccc(C(c2ccccc2Cl)C(Cl)(Cl)Cl)cc1` (centres undefined), the outcome was inactive.
As for `NS(=O)(=O)C(F)(F)C(F)(F)C(F)(F)C(F)(F)C(F)(F)C(F)(F)C(F)(F)C(F)(F)F`, the AC50 was 21 µM (active).
Turning to `O=S(=O)(O)C(F)(F)C(F)(F)C(F)(F)C(F)(F)F`, the molecule was called inactive.
For `Nc1ccc(-c2ccc(N)cc2)cc1`, the outcome was inactive.
As for `C=CC(N)=O`, the result was inactive.
`CCOCCOC(C)=O`: the outcome was inactive.
For `O=C(O)C(F)(F)C(F)(F)C(F)(F)C(F)(F)C(F)(F)C(F)(F)C(F)(F)C(F)(F)F`, the outcome was inactive.
As to `CCCCCCCCCc1ccc(O)cc1`, the call was inactive.
For `CO/C=C(/C(=O)OC)c1ccccc1COc1cccc(C(F)(F)F)n1`, the half-maximal activity concentration (AC50) is 12.1 µM (active).
Consider `ClC1=C(Cl)[C@]2(Cl)[C@@H]3[C@@H]4C[C@@H]([C@H]5O[C@@H]45)[C@@H]3[C@@]1(Cl)C2(Cl)Cl`, for which the molecule was classed as inactive.
Same read-out and setting: then `Cc1ccccc1[N+](=O)[O-]`, with “inactive”; and `Oc1ccc(Cl)cc1Cl`, with “inactive”.
As for `Clc1ccc(C(Cl)(Cl)Cl)cc1`, the molecule was classed as inactive.
As for `C=CC(=O)NCNC(=O)C=C`, the molecule was called inactive.
For the molecule `C1CC2OC2CC1C1CO1` (centres undefined), the molecule was classed as inactive.
For `O=C(NC(=O)c1c(F)cccc1F)Nc1cc(Cl)c(OC(F)(F)C(F)F)c(Cl)c1`, the outcome was inactive.
`O=C(NC(=O)c1cc(F)c(F)cc1Cl)Nc1cc(F)ccc1N1CCC(C(=O)O)CC1`: the call was inactive.
On the same count and under the same terms, for `ClC(Cl)=C(c1ccc(Cl)cc1)c1ccc(Cl)cc1` the value was “inactive”; for `CCC(C)(c1ccc(O)cc1)c1ccc(O)cc1`, “inactive”; for `COS(=O)(=O)OC`, “inactive”.
As for `N#Cc1ccc(N(CC(N)=O)CC(F)(F)F)cc1C(F)(F)F`, the result was inactive.
As for `CCC(=O)O[C@H]1CC[C@H]2[C@@H]3CCC4=CC(=O)CC[C@]4(C)[C@H]3CC[C@]12C`, the call was inactive.
On the same count and under the same terms, for `CCCCCCCCOC(=O)c1ccccc1C(=O)OCCCCCCCC` the value was “inactive”.

(Values after PubChem BioAssay (EPA / NIEHS).)
